Assay results: the supplement of paper PMC7411054
Counter-ions that a name gives are not always drawn.

How the values were obtained:
Details in all cases: treatment time: 24 h
[1] = tested on: WPMY1-GM130-SQSTM1; test: lowest phenotypically active concentration; higher = less potent
How it was run: (§1)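 The reporter lines, fifteen in total and built by gene editing in A549, HepG2 and WPMY1 cells, used BFP for segmentation alongside GFP and RFP/FusionRed markers. Each was treated at 0.3, 1, 3 or 9 µM for 24 h in four wells and then imaged live, with live-cell features normalised to solvent control wells. Deviation meant ≥3 of 4 wells beyond the 95th percentile of control Euclidean distances; reproducibility meant a median replicate Pearson correlation above the 95th percentile of non-replicates. Only conditions meeting both were scored as phenotypically active.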

[2] = tested on: WPMY1-TP53BP1-CLTA; test: as above
How it was run: as §1

[3] = tested on: A549-ACTB-RAB5A; test: phenotypically active (imaging signature differs from DMSO and reproducible) at any of 0.3-9 uM (binary (1 = active, 0 = inactive)); higher = active
How it was run: as §1

[4] = tested on: A549-CANX-COX4; test: as above
How it was run: as §1

[5] = tested on: A549-GM130-SQSTM1; test: as above
How it was run: as §1

[6] = tested on: A549-TP53BP1-CLTA; test: as above
How it was run: as §1

[7] = tested on: A549-TUBA1B-RELA; test: as above
How it was run: as §1

[8] = tested on: HepG2-ACTB-RAB5A; test: as above
How it was run: as §1

[9] = tested on: HepG2-CANX-COX4; test: as above
How it was run: as §1

[10] = tested on: HepG2-GM130-SQSTM1; test: as above
How it was run: as §1

[11] = tested on: HepG2-TP53BP1-CLTA; test: as above
How it was run: as §1

[12] = tested on: HepG2-TUBA1B-RELA; test: as above
How it was run: as §1

[13] = tested on: WPMY1-ACTB-RAB5A; test: as above
How it was run: as §1

[14] = tested on: WPMY1-CANX-COX4; test: as above
How it was run: as §1

[15] = tested on: WPMY1-GM130-SQSTM1; test: as above
How it was run: as §1

[16] = tested on: WPMY1-TP53BP1-CLTA; test: as above
How it was run: as §1

[17] = tested on: WPMY1-TUBA1B-RELA; test: as above
How it was run: as §1

[18] = tested on: WPMY1-ACTB-RAB5A; test: lowest phenotypically active concentration; higher = less potent
How it was run: as §1

Compound | lowest phenotypically active concentration [1] | lowest phenotypically active concentration [2] | phenotypically active [3] | phenotypically active [4] | phenotypically active [5] | phenotypically active [6] | phenotypically active [7] | phenotypically active [8] | phenotypically active [9] | phenotypically active [10] | phenotypically active [11] | phenotypically active [12] | phenotypically active [13] | phenotypically active [14] | phenotypically active [15] | phenotypically active [16] | phenotypically active [17] | lowest phenotypically active concentration [18]
COc1ccc2c3c(c(=O)n(C)c2c1OC)C=CC(C)(C)O3 [Veprisine] | 9 µM | 9 µM | 0 (inactive) | 0 (inactive) | 0 (inactive) | 0 (inactive) | 0 (inactive) | 0 (inactive) | 0 (inactive) | 0 (inactive) | 0 (inactive) | 0 (inactive) | 0 (inactive) | 0 (inactive) | 1 (active) | 1 (active) | 0 (inactive) | –
CC(C)C(=O)Nc1ncc(-c2cc(C(F)F)nn2-c2c(Cl)cccc2Cl)s1 | 9 µM | – | 1 (active) | 0 (inactive) | 0 (inactive) | – | 0 (inactive) | 1 (active) | 1 (active) | 0 (inactive) | – | 0 (inactive) | 1 (active) | 1 (active) | 1 (active) | – | 1 (active) | 9 µM
C/C(=C/C(=O)Nc1ccccc1C(=O)O)c1ccc2ccccc2c1 | – | – | – | 0 (inactive) | – | 0 (inactive) | – | 0 (inactive) | 0 (inactive) | 0 (inactive) | 0 (inactive) | 0 (inactive) | 0 (inactive) | 0 (inactive) | 0 (inactive) | 0 (inactive) | 0 (inactive) | –
C[C@@H](c1ncncc1F)[C@](O)(Cn1cncn1)c1ccc(F)cc1F [voriconazole] | – | – | – | 0 (inactive) | – | 0 (inactive) | – | 0 (inactive) | 0 (inactive) | 0 (inactive) | 0 (inactive) | 0 (inactive) | 0 (inactive) | 0 (inactive) | 0 (inactive) | 0 (inactive) | 0 (inactive) | –
CNC(=O)c1c(-c2ccc(F)cc2)oc2cc(N(CCO)S(C)(=O)=O)c(C3CC3)cc12 [nesbuvir] | – | – | – | 0 (inactive) | – | 0 (inactive) | – | 0 (inactive) | 0 (inactive) | 0 (inactive) | 0 (inactive) | 0 (inactive) | 0 (inactive) | 0 (inactive) | 0 (inactive) | 0 (inactive) | 0 (inactive) | –
CN(CCOc1ccc(NS(C)(=O)=O)cc1)CCc1ccc(NS(C)(=O)=O)cc1 [dofetilide] | – | – | 0 (inactive) | 0 (inactive) | 0 (inactive) | – | 0 (inactive) | 0 (inactive) | 0 (inactive) | 0 (inactive) | – | 0 (inactive) | 0 (inactive) | 0 (inactive) | 0 (inactive) | – | 0 (inactive) | –
CCCc1nc2c(C)cc(-c3nc4ccccc4n3C)cc2n1Cc1ccc(-c2ccccc2C(=O)O)cc1 [telmisartan] | – | – | – | 0 (inactive) | – | 0 (inactive) | – | 0 (inactive) | 0 (inactive) | 0 (inactive) | 0 (inactive) | 0 (inactive) | 0 (inactive) | 0 (inactive) | 0 (inactive) | 0 (inactive) | 0 (inactive) | –
Cc1ccc(C(=O)c2cc(O)c(O)c([N+](=O)[O-])c2)cc1 [tolcapone] | – | – | – | 0 (inactive) | – | 0 (inactive) | – | 0 (inactive) | 0 (inactive) | 0 (inactive) | 0 (inactive) | 0 (inactive) | 0 (inactive) | 0 (inactive) | 0 (inactive) | 0 (inactive) | 0 (inactive) | –
OCc1ccccc1O[C@@H]1O[C@H](CO)[C@@H](O)[C@H](O)[C@H]1O [Salicin] | – | – | – | 0 (inactive) | – | 0 (inactive) | – | 0 (inactive) | 0 (inactive) | 0 (inactive) | 0 (inactive) | 0 (inactive) | 0 (inactive) | 0 (inactive) | 0 (inactive) | 0 (inactive) | 0 (inactive) | –
COc1ccc(-c2ccc3cc(C(=O)O)ccc3c2)cc1C12CC3CC(CC(C3)C1)C2 [Adapalene] | 1 µM | – | 0 (inactive) | 0 (inactive) | 0 (inactive) | 0 (inactive) | 0 (inactive) | 0 (inactive) | 0 (inactive) | 0 (inactive) | 0 (inactive) | 0 (inactive) | 0 (inactive) | 0 (inactive) | 1 (active) | 0 (inactive) | 0 (inactive) | –
O=S(c1ccccc1)c1ccc2nnnn2n1 (stereo not drawn) | – | – | 1 (active) | 0 (inactive) | 0 (inactive) | – | 0 (inactive) | 0 (inactive) | 0 (inactive) | 0 (inactive) | – | 0 (inactive) | 0 (inactive) | 1 (active) | 0 (inactive) | – | 1 (active) | –
NC(=O)c1sc2c([N+](=O)[O-])cc(C(F)(F)F)cc2[n+]1[O-] [Cyclapolin 9] | 9 µM | – | 0 (inactive) | 0 (inactive) | 0 (inactive) | 0 (inactive) | 0 (inactive) | 0 (inactive) | 0 (inactive) | 0 (inactive) | 0 (inactive) | 0 (inactive) | 0 (inactive) | 0 (inactive) | 1 (active) | 0 (inactive) | 1 (active) | –
CC[C@@H]1C(=O)OC[C@@H]1Cc1cncn1C [Pilocarpine hydrochloride] | – | – | – | 0 (inactive) | – | 0 (inactive) | – | 0 (inactive) | 0 (inactive) | 0 (inactive) | 0 (inactive) | 0 (inactive) | 0 (inactive) | 0 (inactive) | 0 (inactive) | 0 (inactive) | 0 (inactive) | –
Clc1ccc2nsnc2c1NC1=NCCN1 [tizanidine] | – | – | – | 0 (inactive) | – | 0 (inactive) | – | 0 (inactive) | 0 (inactive) | 0 (inactive) | 0 (inactive) | 0 (inactive) | 0 (inactive) | 0 (inactive) | 0 (inactive) | 0 (inactive) | 0 (inactive) | –
